Several values for one entry are separate records, joined by “and”; a condition that tells them apart may be missing. Equal values may be shown once. Out of some 360,000 compounds screened, about 3,000 (0.83%) were called active. No stated cut-off is given here; in the data, active means inhibition above about 50%; inactive means the rest. The list comes from a sample in which actives are over-represented; it also holds similar structures and randomly drawn compounds. More than one record can exist for a structure, and the calls need not agree.

DNA (cytosine-5)-methyltransferase 1 (Homo sapiens), sequence (P26358 504-1616 limits assumed): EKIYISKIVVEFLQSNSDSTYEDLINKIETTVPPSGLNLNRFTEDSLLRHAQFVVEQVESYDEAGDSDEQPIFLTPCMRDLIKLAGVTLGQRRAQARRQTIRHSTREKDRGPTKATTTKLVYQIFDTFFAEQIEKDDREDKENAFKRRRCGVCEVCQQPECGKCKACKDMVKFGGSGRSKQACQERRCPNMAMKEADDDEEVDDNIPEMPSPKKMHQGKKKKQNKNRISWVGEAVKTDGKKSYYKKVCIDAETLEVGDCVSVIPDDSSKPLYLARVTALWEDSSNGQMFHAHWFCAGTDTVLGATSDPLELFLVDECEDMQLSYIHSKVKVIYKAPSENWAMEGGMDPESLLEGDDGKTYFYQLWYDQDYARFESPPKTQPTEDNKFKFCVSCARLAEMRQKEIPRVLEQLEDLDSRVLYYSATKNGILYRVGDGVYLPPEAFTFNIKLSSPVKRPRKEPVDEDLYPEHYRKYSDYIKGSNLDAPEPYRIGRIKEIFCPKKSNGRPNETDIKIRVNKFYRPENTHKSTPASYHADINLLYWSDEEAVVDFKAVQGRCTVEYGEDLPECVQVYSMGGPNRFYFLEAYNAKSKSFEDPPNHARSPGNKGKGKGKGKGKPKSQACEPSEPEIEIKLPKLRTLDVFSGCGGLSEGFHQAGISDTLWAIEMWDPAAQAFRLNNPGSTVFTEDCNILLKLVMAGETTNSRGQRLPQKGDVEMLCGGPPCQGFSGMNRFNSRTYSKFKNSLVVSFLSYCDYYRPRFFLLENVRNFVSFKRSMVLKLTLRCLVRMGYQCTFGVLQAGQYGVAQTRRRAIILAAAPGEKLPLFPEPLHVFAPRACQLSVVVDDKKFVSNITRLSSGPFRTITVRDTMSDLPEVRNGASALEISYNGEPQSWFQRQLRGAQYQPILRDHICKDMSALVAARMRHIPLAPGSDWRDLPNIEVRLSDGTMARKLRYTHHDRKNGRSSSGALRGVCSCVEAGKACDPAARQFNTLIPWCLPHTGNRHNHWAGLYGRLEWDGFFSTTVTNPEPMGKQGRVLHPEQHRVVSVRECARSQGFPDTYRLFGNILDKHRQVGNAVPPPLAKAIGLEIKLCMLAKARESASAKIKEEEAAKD

This experiment concerns the target DNA (cytosine-5)-methyltransferase 1 (Homo sapiens) (UniProt P26358). The experiment is described as follows: inhibition of DNA methyltransferase DNMT1 – biochemical, molecular beacon, fluorescence, HinP1I cleavage, uHTS, primary screen (AID 588458). Particulars: at 10 µM, stronger effect = higher value.
As to `Nc1nc2c(ncn2[C@@H]2O[C@H](CNS(=O)(=O)N3CCc4ccccc4C3)[C@@H](O)[C@H]2O)c(=O)[nH]1`, the inhibition (reported as % activation of signal) is 0.15% (inactive).
As to `O=C(Nc1cccc2cccnc12)c1ccc2sc([C@H]3C[C@H](O)[C@@H](CO)O3)nc2c1`, the inhibition (reported as % activation of signal) was -5.28% (inactive).
As to `CN1CCN(C(=O)c2ccccc2NC(=O)COc2ccccc2Cl)CC1`, the inhibition (reported as % activation of signal) was 0.74% (inactive).
Next, `CCc1nnc(NC(=O)c2cc(S(=O)(=O)N3CCN(CC)CC3)ccc2Cl)s1`: 1.36% (inactive); `COc1cc(C(=O)Nc2cc(C(F)(F)F)ccc2-n2cncn2)cc(OC)c1OC`: -2.48% (inactive).
For `Cc1onc(-c2ccccc2)c1C(=O)Nc1ccccc1C#N`, the inhibition (reported as % activation of signal) is 86.5% (active) and -2.35% (inactive).
Take `Cc1ccc(-c2nn(-c3ccccc3)cc2/C=C2\SC(=S)N(CCCCCC(=O)O)C2=O)o1`: the inhibition (reported as % activation of signal) is 87.9% (active).
Next, `CC(=O)Nc1ccc(NC(=O)CCCNC(=O)c2ccc(Cl)cc2)cc1`: -1.09% (inactive).
For `O=[N+]([O-])c1cc(S(=O)(=O)Nc2cccc(Cl)c2)ccc1N=Nc1c(O)[nH]c2ccccc12`, the inhibition (reported as % activation of signal) is 56.3% (active).
Regarding `COc1ccccc1OC(C)C(=O)Nc1ccc(S(=O)(=O)Nc2nccs2)cc1` (configuration not stated), the inhibition (reported as % activation of signal) is 0.4% (inactive).
For the compound `O=C(NCc1cccs1)c1cc(-c2ccccn2)nc2ccc(Br)cc12`, the inhibition (reported as % activation of signal) is 18.8% (inactive).
As for `CCC(=O)N1CCCC1(C)C(=O)Nc1ccc2c(c1)CCN2C(C)=O` (configuration not stated), the inhibition (reported as % activation of signal) is -1.12% (inactive).
Next, `O=C(CCN1C(=O)C2C3CCC(C3)C2C1=O)Nc1ccc(Cl)cc1Cl` (configuration not stated): -0.32% (inactive).
Regarding `CCCCC(=O)N/N=C(\C)CC(=O)Nc1cc(Cl)ccc1OC`, the inhibition (reported as % activation of signal) was 2.33% (inactive).
Consider `COc1ccc(C(=O)OCC(=O)Nc2cccc(C(C)=O)c2)cc1OC`, for which the inhibition (reported as % activation of signal) was 70.9% (active).
On to `O=C(c1ccc(Cl)cc1)n1cnc2ccccc21`, for which the inhibition (reported as % activation of signal) was 8.27% (inactive).
Next, `COc1ccc(Cl)cc1NC(=O)COC(=O)c1ccc(Br)o1`: -6% (inactive); `Cc1cc(C)nc(NS(=O)(=O)c2ccc(N/C=C\C(=O)c3cccs3)cc2)n1`: -0.17% (inactive).
Next, `O=C(COC(=O)c1cccc(Br)c1)Nc1cccc2c1C(=O)c1ccccc1C2=O`: 51% (active); `Cc1ccc(N2C(=O)CC(Nc3cccc4ccccc34)C2=O)cc1` (configuration not stated): -1.89% (inactive); `CC1=C(C(=O)N2CCOCC2)CC(CC(=O)NCc2cccs2)C(=O)N1CCCN1CCCC1=O` (configuration not stated): 6.83% (inactive).
As for `Cc1ccc(SCC(=O)NC(=O)NCc2ccco2)c(C)c1`, the inhibition (reported as % activation of signal) was 48.3% (inactive).
For the compound `Cc1cc(O)c(Sc2ccccc2)c(=O)o1`, the inhibition (reported as % activation of signal) is 4.53% (inactive).
Turning to `CCOC(=O)c1ccn(S(=O)(=O)c2ccc(C)cc2)c1-c1ccccc1`, the inhibition (reported as % activation of signal) was 0.08% (inactive).
For the compound `O=C(CN1C(=O)c2cccc3cccc1c23)Nc1ccccc1`, the inhibition (reported as % activation of signal) was 6.37% (inactive).
With `CCNC(=O)C1CCCN(C(=O)c2ccc(OC)cc2OC)CC1` (configuration not stated), the inhibition (reported as % activation of signal) is -0.58% (inactive).
Next, `Clc1cc(NC2CCCCC2)ncn1`: 1.17% (inactive).
In the case of `Cc1cc(C)c(-c2csc(NC(=O)CCCc3nc4ccccc4c(=O)[nH]3)n2)c(C)c1`, the inhibition (reported as % activation of signal) is -5% (inactive).
Regarding `CCOC(=O)C1CCCN(C(=O)c2ccc(C)c(F)c2)CC1` (configuration not stated), the inhibition (reported as % activation of signal) was 1.76% (inactive).
For the compound `CN(C)/C=C(/C(=O)c1ccccc1)S(=O)(=O)c1ccc(Cl)cc1`, the inhibition (reported as % activation of signal) is -1.72% (inactive).
Regarding `O=C(O)C(c1ccccc1)N1C(=O)/C(=C\c2ccc(-c3cccc(Cl)c3)o2)SC1=S` (configuration not stated), the inhibition (reported as % activation of signal) was 79.8% (active).
Take `CN(C)/C=C(/C(=O)c1ccc(Cl)cc1)S(=O)(=O)c1ccccc1`: the inhibition (reported as % activation of signal) is 70% (active).
For the compound `CN(Cc1nc2ccc(F)cc2[nH]1)Cc1nc(CC2CC2)no1`, the inhibition (reported as % activation of signal) is 52.1% (active).
Turning to `O=C(NCc1ccncc1)c1ccc(NS(=O)(=O)c2cccc([N+](=O)[O-])c2)cc1`, the inhibition (reported as % activation of signal) is -0.75% (inactive).
As to `Cc1ccc(NC(=O)Cn2c(=O)n(CCC(=O)NC3CCN(Cc4ccccc4)CC3)c(=O)c3ccccc32)cc1`, the inhibition (reported as % activation of signal) is 1.32% (inactive).
Next, `O=C(CO/N=C/c1ccccc1O)NNC(=O)c1ccccc1Cl`: -2.54% (inactive); `C=CC[C@@H](CC(=O)N[C@H](CO)Cc1ccccc1)C(=O)N[C@@H](COC(=O)[C@@H](CC=C)Cc1ccc(F)cc1)Cc1c[nH]c2ccccc12`: 63.8% (active).
Take `C=CCNC(=O)COC(=O)CNC(=O)c1cc(Cl)cc([N+](=O)[O-])c1`: the inhibition (reported as % activation of signal) was 6.93% (inactive).
As for `Cc1cc(C)c(C(=O)CSc2nc(C)cc(=O)[nH]2)c(C)c1`, the inhibition (reported as % activation of signal) was -2.03% (inactive).
As for `Cc1ccc(C)c(-c2nnc(NC(=O)CS(=O)(=O)c3ccccc3)o2)c1`, the inhibition (reported as % activation of signal) is 2.2% (inactive).
Regarding `O=C(Nc1ccnn1C1CCN(Cc2cccc(OCCO)c2)CC1)C1CCCC1`, the inhibition (reported as % activation of signal) is -0.78% (inactive).
For `CC1(C(=O)NS(=O)(=O)c2ccccc2)CCN1C(=O)c1ccccc1` (configuration not stated), the inhibition (reported as % activation of signal) is -2.49% (inactive).
In the case of `CC(=O)OC[C@@H]1CN(Cc2ccccc2)C[C@H](n2cnc3c(NCc4ccco4)ncnc32)O1`, the inhibition (reported as % activation of signal) is -4.87% (inactive).
For `CCOc1ccc(-n2cnnn2)cc1S(=O)(=O)N1CCC(C)CC1C` (configuration not stated), the inhibition (reported as % activation of signal) is 4.44% (inactive).
In the case of `c1ccc2cc3[nH]c(CN4CCCCC4)nc3cc2c1`, the inhibition (reported as % activation of signal) was 83.2% (active).
Regarding `O=C(CC1C(=O)NCCN1Cc1ccc(-c2ccccc2)cc1)NCc1ccncc1` (configuration not stated), the inhibition (reported as % activation of signal) was -12.2% (inactive).
Regarding `CS(=O)(=O)N(CC(=O)N1CCN(c2ccc(F)cc2)CC1)C1CCCCC1`, the inhibition (reported as % activation of signal) is 0.1% (inactive).
Next, `CC(=O)N1CCc2cc(Br)cc(S(=O)(=O)CCC(=O)Nc3c(C)n(C)n(-c4ccccc4)c3=O)c21`: 0.99% (inactive); `CCNC(=O)C1CCCN(C(=O)c2cc(F)ccc2C)CC1` (configuration not stated): 58% (active); `CSc1ccc(CNC(=O)C2(C)CCCN2C)cc1` (configuration not stated): 9.6% (inactive).
Next, `CN(C(=O)COC(=O)Cc1ccccc1[N+](=O)[O-])C1CCS(=O)(=O)C1` (configuration not stated): 2.42% (inactive); `Cc1cc(=O)oc(C)c1C(=O)NC1CC(C)(C)NC(C)(C)C1`: 4.08% (inactive).
Next, `Cc1ccc(O)c(/C=N/NC(=O)COc2ccc3c(C)cc(=O)oc3c2)c1`: 59.9% (active).
As to `NC(=S)NN=Cc1ccc(OC(=O)COc2cc(Cl)c(Cl)cc2Cl)cn1`, the inhibition (reported as % activation of signal) was -3.17% (inactive).
Next, `O=S(=O)(c1cccc(-c2nnc(SC(F)F)n2-c2ccccc2)c1)N1CCCCC1`: -1.8% (inactive); `O=C1C(Cl)=C(Oc2ccccc2)C(=O)c2ccccc21`: 78.2% (active); `COc1cc(NS(=O)(=O)c2ccc(N/C=C(\C=O)c3nc4cc(Cl)ccc4o3)cc2)nc(OC)n1`: -2.63% (inactive).
Turning to `C=C1c2c(Cl)ccc(O)c2C(O)=C2C(=O)[C@]3(O)C(O)=C(C(N)=O)C(=O)[C@@H](N(C)C)[C@@H]3[C@@H](O)C12` (some centres not stated), the inhibition (reported as % activation of signal) was 94.6% (active).
Turning to `Cc1cccc(-c2cnc(C(O)c3cc(C)cc(C)c3)[nH]2)c1` (configuration not stated), the inhibition (reported as % activation of signal) was 4.05% (inactive).
Regarding `COc1cccc(CC2(CO)CCCN(Cc3ccc(OC(F)F)cc3)C2)c1` (configuration not stated), the inhibition (reported as % activation of signal) is 1.47% (inactive).
On to `C/C(=N/N1CCN(Cc2cccc3ccccc23)CC1)c1cccnc1`, for which the inhibition (reported as % activation of signal) is -1.56% (inactive).
Next, `CCOC(=O)c1c(-c2cccc(N)c2)cn2ccccc12`: 2.56% (inactive); `Cc1ccc(CN2CC(N3CCC(Cc4ccccc4)CC3)CS2(=O)=O)cc1` (configuration not stated): -0.65% (inactive); `O=C1CSc2ccc(S(=O)(=O)NCc3ccccc3)cc2N1`: -1.62% (inactive).
In the case of `O=C(O)c1cc(S(=O)(=O)N2CCCCCC2)c(Cl)cc1Cl`, the inhibition (reported as % activation of signal) is 0.43% (inactive).
Consider `O=C(c1cccs1)N1CCC(c2nc3ccccc3s2)CC1`, for which the inhibition (reported as % activation of signal) is 73.8% (active).
For `CCc1nc(SCC(=O)Nc2ccccc2OC)n[nH]1`, the inhibition (reported as % activation of signal) was 0.12% (inactive).
With `O=S(=O)(Nc1n[nH]c(C(F)(F)F)n1)c1ccccc1`, the inhibition (reported as % activation of signal) was -0.37% (inactive).
Next, `COc1ccc(NC(=O)C2C3C=CC(C3)C2C(=O)NCc2ccccn2)c(OC)c1` (configuration not stated): 1.26% (inactive); `O=C(COC(=O)c1cc(=O)[nH]c2ccccc12)Nc1nc(-c2cccc(Br)c2)cs1`: -21.4% (inactive).
Regarding `COc1cccc(CN(C)CC(=O)Nc2sc3c(c2C#N)CCC3)c1`, the inhibition (reported as % activation of signal) was -0.9% (inactive).
As to `CC(CCc1ccc(O)cc1)NCc1ccc(Cl)cc1Cl` (configuration not stated), the inhibition (reported as % activation of signal) is 1.55% (inactive).
In the case of `COC(=O)c1ccc(C(NC(=O)OCc2ccccc2)/C(F)=C/[C@@H](C)C(=O)O)cc1` (some centres not stated), the inhibition (reported as % activation of signal) was 2.04% (inactive).
On to `C=C(C)C(=O)Nc1cccc(C2=NOC3(C2)C[C@H](C(N)=O)N(C(=O)C(c2ccccc2)c2ccccc2)C3)c1` (some centres not stated), for which the inhibition (reported as % activation of signal) was 98.1% (active).
For `O=C1CC(c2ccccc2)CC(O)=C1C=NCCN1CCOCC1` (configuration not stated), the inhibition (reported as % activation of signal) is 0.18% (inactive).
Next, `COc1ccccc1NC(=O)C(CC(=O)O)Cc1cc(C)cc(C)c1` (configuration not stated): 7.02% (inactive).
`COc1ccccc1C(CNC(=O)c1cccc(NS(=O)(=O)c2ccc(Br)cc2)c1)N(C)C` (configuration not stated): the inhibition (reported as % activation of signal) is 2.12% (inactive).
As for `O=C(COc1ccc([N+](=O)[O-])cc1)Nc1cccc(C(=O)Nc2ccccc2C(=O)O)c1`, the inhibition (reported as % activation of signal) is -0.08% (inactive).
Take `Cc1cc(C)c2cc(C#N)c(N3CCNCC3)nc2c1`: the inhibition (reported as % activation of signal) is 6.52% (inactive).
Turning to `Cc1ccccc1NC(=O)CN1C(=O)N/C(=C\c2cccn2-c2cccc(C(=O)O)c2)C1=O`, the inhibition (reported as % activation of signal) is 92.6% (active).
On to `Cc1ccc2nc(SC(C)C(=O)NCc3ccco3)[nH]c2c1` (configuration not stated), for which the inhibition (reported as % activation of signal) is -2.41% (inactive).
Regarding `CC(C)N(C(=O)CSc1nnc(NC2CC2)s1)c1ccccc1`, the inhibition (reported as % activation of signal) was -1.85% (inactive).
On to `COCCCC1CCN(C(=O)C2CCC(=O)N(C3CCCCCC3)C2)CC1` (configuration not stated), for which the inhibition (reported as % activation of signal) was -2.02% (inactive).
With `Cc1noc(C)c1COc1ccccc1C(=O)N(C)CC(=O)Nc1cccc(F)c1`, the inhibition (reported as % activation of signal) was 1.78% (inactive).
As for `CCOC1=C2[C@H]([C@H]3C(=O)N(c4ccccc4)C(=O)[C@H]3C1)[C@@H](c1ccccc1)N(S(=O)(=O)c1ccc(C)cc1)[C@H]2c1ccccc1`, the inhibition (reported as % activation of signal) was 0.54% (inactive).
Next, `CC1CCCCN1C(=O)CCS(=O)(=O)Cc1ccccc1` (configuration not stated): -2.02% (inactive); `CCCNC(=O)C1(C)CCN1C(=O)Cc1ccc(-c2ccccc2)cc1` (configuration not stated): -1.26% (inactive).

(Values after PubChem BioAssay AID588458 (Sanford-Burnham Center for Chemical Genomics, 2011).)
